# Values joined by “and” are separate entries in the source; they are usually repeats but may differ in a detail not shown here. Equal entries are not always repeated. Active and inactive are the calls of the source. Unless noted, no stated cut-off is given here; in the data, active means inhibition above about 80%; inactive means the rest.
# What was measured:
# [1] = growth inhibition, single agent or in combination, cell-based, chromothripsis tumors, cisplatin or BGB combos (AID 1671449); conditions: LFS_MB_P medulloblastoma cells;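 further: cells exposed for 96 hours; 0% = vehicle DMSO and 100% = killing by high DMSO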
# [2] = growth inhibition, single agent and combos, cell-based, chromothripsis tumors, cisplatin or BGB combos (AID 1671450); conditions: HDN33 neuroblastoma cells, stronger effect = higher value;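 further: cells exposed to compound for four days; 0% = vehicle DMSO and 100% = cell killing by high DMSO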
# [3] = growth inhibition, single agents and combos, ICB984, cell-based, cisplatin or BGB combos, synergistic combos for chromothripsis tumors (AID 1671451; call rule not given here;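 further: cells exposed for 96 hours before readout; 0% = vehicle DMSO and 100% = killing by high DMSO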); conditions: ICB984 medulloblastoma cells, drug combinations, stronger effect = higher value
# [4] = growth inhibition, single agents and combos, LFS_MB_1R, cell-based, cisplatin or BGB combos, synergistic combos for chromothripsis tumors (AID 1671452); conditions: LFS_MB_1R medulloblastoma cells, stronger effect = higher value;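 further: cells exposed for 96 hours before readout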
# [5] = growth inhibition, single agents and combos, HTB85, cell-based, BGB or cisplatin IC20 combos, synergistic combos for chromothripsis tumors (AID 1671453); conditions: HTB85 osteosarcoma cells, drug combinations, stronger effect = higher value;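 further: cells exposed for 96 hours before readout; 0% = vehicle DMSO and 100% = high DMSO killing control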
# [6] = growth inhibition, single agents and combos, CRL2098, cell-based, BGB or cisplatin IC20 combos, synergistic combos for chromothripsis tumors (AID 1671454); conditions: CRL2098 osteosarcoma cells, drug combinations, stronger effect = higher value;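 further: cells exposed for 96 h before readout; 0% = vehicle DMSO and 100% = killing by high DMSO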
# [7] = growth inhibition, single agents and combos, HD-MB03, cell-based, BGB or cisplatin IC20 combos, synergistic combos for chromothripsis tumors (AID 1671455; in the data active means inhibition above about 83%;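 further: 0% = vehicle DMSO and 100% = high DMSO as cytotoxic control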); conditions: HD-MB03 medulloblastoma cells, stronger effect = higher value
# [8] = growth inhibition, single agents and combos, UWB1.289, cell-based, BGB or cisplatin combos, synergistic combos for chromothripsis tumors (AID 1671456); conditions: UWB1.289 ovarian carcinoma cells, stronger effect = higher value;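 further: cells exposed to compound for four days; 0% = vehicle DMSO and 100% = killing by high DMSO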
# [9] = growth inhibition, single agents and combos, LFS_MB_2R, cell-based, cisplatin combos, synergistic combos for chromothripsis tumors (AID 1671457); conditions: LFS_MB_2R medulloblastoma cells, stronger effect = higher value;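 further: cells exposed to compound for four days before readout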
# [10] = growth inhibition, MDA-MB-436, cell-based, BGB or cisplatin combos, synergistic combos for chromothripsis tumors (AID 1671458; call rule not given here;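 further: cells exposed for 96 hours; 0% = vehicle DMSO and 100% = killing by high DMSO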); conditions: MDA-MB-436 breast carcinoma growth inhibition, drug combinations, stronger effect = higher value
# [11] = UWB1.289_BRCA1 ovarian cancer growth, cell-based, BGB or cisplatin combinations (AID 1671459); conditions: UWB1.289 BRCA1 ovarian carcinoma, drug combinations, stronger effect = higher value
# [12] = drug combination toxicity in non-malignant astrocytes – cell-based, BGB or cisplatin IC20 combos, cytotoxicity control for chromothriptic childhood tumor combination screen (AID 1671460); conditions: Human astrocytes, viability inhibition, drug combinations, at 0.5 µM, stronger effect = higher value;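 further: cells exposed to compounds for 96 hours before viability readout; 0% = vehicle and 100% = killing control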
# [13] = BT084 cell growth, single and combined drugs, ICGC_MB145, cisplatin and BGB IC40 combos (AID 1671461); conditions: BT084 medulloblastoma cells, drug combinations, stronger effect = higher value;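 further: cells exposed to drugs for 96 hours; 0% = vehicle DMSO and 100% = high DMSO full killing control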
# [14] = RCMB18 cell growth, single agent and combined, cisplatin and BGB IC40 combos (AID 1671462); conditions: RCMB18 medulloblastoma cells, stronger effect = higher value;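 further: cells exposed to compound for four days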
# [15] = CRL1545 cell growth, single agent and combined, cisplatin and BGB IC20 combos (AID 1671464); conditions: CRL1545 osteosarcoma cells, stronger effect = higher value;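 further: cells exposed to compound for 96 hours before readout; 0% = vehicle DMSO and 100% = high DMSO killing control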
# [16] = at 0.5 µM, stronger effect = higher value
# [17] = measured here: combination with BGB IC20, at 0.005 µM
# [18] = measured here: combination with BGB IC40, at 0.005 µM
# [19] = measured here: combination with BGB IC40, at 0.05 µM
# [20] = measured here: combination with cisplatin, at 0.5 µM, stronger effect = higher value
# [21] = measured here: combination with cisplatin, at 5 µM, stronger effect = higher value
# [22] = measured here: with BGB IC20 combination, at 0.5 µM
# [23] = measured here: with cisplatin IC20 combination, at 0.5 µM
# [24] = measured here: 5 uM single agent, at 5 µM
# [25] = measured here: combination with cisplatin, at 0.5 µM
# [26] = measured here: combination with cisplatin, at 5 µM
# [27] = measured here: with BGB IC20, at 0.5 µM
# [28] = measured here: with BGB IC20, at 5 µM
# [29] = measured here: with cisplatin IC20, at 0.5 µM
# [30] = measured here: with cisplatin IC20, at 5 µM
# [31] = measured here: combination with BGB at IC20, at 0.5 µM
# [32] = measured here: combination with cisplatin at IC20, at 0.5 µM
# [33] = measured here: combo with BGB at IC20, at 0.5 µM
# [34] = measured here: combo with cisplatin at IC20, at 0.5 µM
# [35] = measured here: inhibition with BGB combination, at 0.05 µM
# [36] = measured here: inhibition with cisplatin combination, at 0.05 µM
# [37] = measured here: BGB combination, at 0.5 µM
# [38] = measured here: BGB combination, at 5 µM
# [39] = measured here: cisplatin combination, at 0.5 µM
# [40] = measured here: cisplatin combination, at 5 µM
# [41] = BGB combination, concentration series, at 5 µM
# [42] = cisplatin combination, concentration series, at 5 µM
# [43] = measured here: combo with BGB IC20
# [44] = measured here: combo with cisplatin IC20
# [45] = cisplatin combination, at 0.5 µM
# [46] = measured here: BGB IC40 combination 0.05 uM, at 0.05 µM
# [47] = measured here: BGB IC40 combination, at 0.05 µM
smiles,measurement,setting,value
O=c1[nH]c(=S)[nH]c(/N=C/c2ccccc2)c1N=Cc1ccccc1,inhibition,[1]; [16],10.8% (inactive) and -1.11% (inactive)
same,inhibition,[1]; [17],7.44% and 1.3%
same,inhibition,[1]; [18],-16.5% and -26.2%
same,inhibition,[1]; [19],0.419% and 2.63%
same,inhibition,[1]; [20],24.4% and -35.7%
same,inhibition,[1]; [21],-12.6% and -19.3%
same,inhibition,"[2]; BGB combo, at 5 µM",-34% and -42.2%
same,inhibition,[2]; at 0.5 µM,-32.1% (inactive) and -19.5% (inactive)
same,inhibition,"[2]; cisplatin combo, at 5 µM",-21.4% and -48.2%
same,inhibition,[2]; [22],-30.4% and -16.3%
same,inhibition,[2]; [23],-42.2% and -15.7%
same,inhibition,"[2]; single agent, at 5 µM",-37.4% and -37%
same,inhibition,"[3]; BGB IC20 combo, at 0.005 µM",1.63% and -15.3%
same,inhibition,"[3]; BGB IC40 combo, at 0.005 µM",-50.4% and 4.14%
same,inhibition,"[3]; BGB IC40 combo, at 0.05 µM",-19.4% and -32.8%
same,inhibition,[3]; at 0.5 µM,-11.2% (inactive) and -6.96% (inactive)
same,inhibition,"[3]; cisplatin combo, at 0.05 µM",-22.8% and -39.7%
same,inhibition,"[3]; cisplatin combo, at 0.5 µM",-24.4% and 3.72%
same,inhibition,"[3]; cisplatin combo, at 5 µM",-19.7% and -8.53%
same,inhibition,[3]; [24],-28.4% and -9.24%
same,inhibition,[4]; at 0.5 µM,-24.3% (inactive) and -5.83% (inactive)
same,inhibition,[4]; [19],-16.1% and -5.8%
same,inhibition,[4]; [25],-52.1% and -29.6%
same,inhibition,[4]; [26],-67.9% and -16.8%
same,inhibition,[5]; at 0.5 µM,-24.2% (inactive) and -31.7% (inactive)
same,inhibition,[5]; [27],-36.7% and -29.2%
same,inhibition,[5]; [28],-72.3% and -10.6%
same,inhibition,[5]; [29],-17.7% and -30.3%
same,inhibition,[5]; [30],-46.1% and -5.16%
same,inhibition,"[5]; single agent, at 5 µM",-26.4% and -23.9%
same,inhibition,[6]; at 0.5 µM,-71.1% (inactive) and -62.3% (inactive)
same,inhibition,[6]; [31],-91.5% and -60.8%
same,inhibition,[6]; [32],-66.2% and -85.1%
same,inhibition,[7]; at 0.5 µM,-16.3% (inactive) and -12.6% (inactive)
same,inhibition,[7]; [33],-14.6% and -13.1%
same,inhibition,[7]; [34],-24.1% and -18.2%
same,inhibition,[8]; at 0.5 µM,-10.1% (inactive) and -11.6% (inactive)
same,inhibition,[8]; [35],-8.71% and -6.64%
same,inhibition,[8]; [36],-18.2% and -17.6%
same,inhibition,[9]; at 0.5 µM,-2.17% (inactive) and -7.03% (inactive)
same,inhibition,[9]; [25],4.09% and -15.4%
same,inhibition,[9]; [26],-75.4% and -34.5%
same,inhibition,[10]; at 0.5 µM,-13.4% (inactive) and -8.5% (inactive)
same,inhibition,[10]; [37],-4.77% and -3.51%
same,inhibition,[10]; [38],-0.125% and 9.68%
same,inhibition,[10]; [39],-26% and -20.1%
same,inhibition,[10]; [40],-13.5% and -24.6%
same,inhibition,[11]; [41],-20.1% and -21%
same,inhibition,[11]; at 0.5 µM,-11.1% (inactive) and -17.6% (inactive)
same,inhibition,[11]; [42],-0.543% and -15.8%
same,inhibition,[12],-14.7% (inactive) and -11.3% (inactive)
same,inhibition,[12]; [43],-6.75% and -6.18%
same,inhibition,[12]; [44],-39.7% and -17.5%
same,inhibition,[13]; at 0.5 µM,-0.252% (inactive) and 5.93% (inactive)
same,inhibition,[13]; [45],-5.14% and -7.54%
same,inhibition,"[13]; cisplatin combination, at 5 µM",-2.96% and -198%
same,inhibition,[13]; [46],11.6% and -6.05%
same,inhibition,"[13]; single agent, at 5 µM",-8.91% and -10.5%
same,inhibition,[14]; at 0.5 µM,-27.2% (inactive) and -2.36% (inactive)
same,inhibition,"[14]; cisplatin combo, at 5 µM",-73.6% and -65.6%
same,inhibition,[14]; [47],-4.14% and 6.35%
same,inhibition,[14]; [25],-76.9% and 2.66%
same,inhibition,"[14]; single agent, at 5 µM",-10.2% and -0.506%
same,inhibition,[15]; at 0.5 µM,-63.6% (inactive) and -4.77% (inactive)
same,inhibition,[15]; [22],-46.4% and -22.1%
same,inhibition,[15]; [23],-76% and 2.34%
same,inhibition,"[15]; single agent, at 0.05 µM",-68.7% and -41.2%
same,inhibition,"[15]; single agent, at 5 µM",-27.1% and -36.4%
CCC(C)C(=O)OC1CC(C)C=C2C=CC(C)C(CCC3CC(O)CC(=O)O3)C21 (stereo unspecified),inhibition,[1]; [16],-40.1% (inactive)
same,inhibition,[1]; [17],-11.8%
same,inhibition,[1]; [18],-21.9%
same,inhibition,[1]; [19],-1.78%
same,inhibition,[1]; [20],-46.1%
same,inhibition,[1]; [21],-44.5%
same,inhibition,"[2]; BGB combo, at 5 µM",63.1%
same,inhibition,[2]; at 0.5 µM,21.8% (inactive)
same,inhibition,"[2]; cisplatin combo, at 5 µM",52.4%
same,inhibition,[2]; [22],26.6%
same,inhibition,[2]; [23],11.5%
same,inhibition,"[2]; single agent, at 5 µM",65.1%
same,inhibition,"[3]; BGB IC20 combo, at 0.005 µM",0.285%
same,inhibition,"[3]; BGB IC40 combo, at 0.005 µM",16.8%
same,inhibition,"[3]; BGB IC40 combo, at 0.05 µM",20.5%
same,inhibition,[3]; at 0.5 µM,-5.66% (inactive)
same,inhibition,"[3]; cisplatin combo, at 0.05 µM",20.5%
same,inhibition,"[3]; cisplatin combo, at 0.5 µM",-11.6%
same,inhibition,"[3]; cisplatin combo, at 5 µM",-5.67%
same,inhibition,[3]; [24],-12.3%
same,inhibition,[4]; at 0.5 µM,22% (inactive)
same,inhibition,[4]; [19],-11%
same,inhibition,[4]; [25],12.3%
same,inhibition,[4]; [26],12%
same,inhibition,[5]; at 0.5 µM,-1.62% (inactive)
same,inhibition,[5]; [27],-18.6%
same,inhibition,[5]; [28],74.3%
same,inhibition,[5]; [29],-1.27%
same,inhibition,[5]; [30],74.6%
same,inhibition,"[5]; single agent, at 5 µM",73.5%
same,inhibition,[6]; at 0.5 µM,-29.5% (inactive)
same,inhibition,[6]; [31],-33%
same,inhibition,[6]; [32],-19.4%
same,inhibition,[7]; at 0.5 µM,30.1% (inactive)
same,inhibition,[7]; [33],26.5%
same,inhibition,[7]; [34],26.8%
same,inhibition,[8]; at 0.5 µM,5.25% (inactive)
same,inhibition,[8]; [35],-16.1%
same,inhibition,[8]; [36],5.33%
same,inhibition,[9]; at 0.5 µM,-20.3% (inactive)
same,inhibition,[9]; [25],-23.3%
same,inhibition,[9]; [26],-7.2%
same,inhibition,[10]; at 0.5 µM,-16.4% (inactive)
same,inhibition,[10]; [37],-18.4%
same,inhibition,[10]; [38],-6.45%
same,inhibition,[10]; [39],-23%
same,inhibition,[10]; [40],8.95%
same,inhibition,[11]; [41],23.4%
same,inhibition,[11]; at 0.5 µM,3.85% (inactive)
same,inhibition,[11]; [42],29.3%
same,inhibition,[12],-9.68% (inactive)
same,inhibition,[12]; [43],-8.02%
same,inhibition,[12]; [44],-11.2%
same,inhibition,[13]; at 0.5 µM,6.42% (inactive)
same,inhibition,[13]; [45],24.4%
same,inhibition,"[13]; cisplatin combination, at 5 µM",33.2%
same,inhibition,[13]; [46],4.47%
same,inhibition,"[13]; single agent, at 5 µM",25.9%
same,inhibition,[14]; at 0.5 µM,1.38% (inactive)
same,inhibition,"[14]; cisplatin combo, at 5 µM",4.72%
same,inhibition,[14]; [47],-3.68%
same,inhibition,[14]; [25],2.71%
same,inhibition,"[14]; single agent, at 5 µM",8.59%
same,inhibition,[15]; at 0.5 µM,4.53% (inactive)
same,inhibition,[15]; [22],12.6%
same,inhibition,[15]; [23],0.492%
same,inhibition,"[15]; single agent, at 0.05 µM",-12.7%
same,inhibition,"[15]; single agent, at 5 µM",11.3%
